Assay outcomes deposited in PubChem by Sanford-Burnham Center for Chemical Genomics.
TROY signal inh: inhibitors of TROY-dependent NF-kB signaling; Q293 LMP1-TROYcd NF-kB luciferase reporter, 4 h; inhibition, % at 10 µM; actives 0.98% (n = 360,000);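 active = compounds whose plate-normalised and pattern-corrected inhibition of the luciferase reporter signal at the single screening dose is 50% or more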
CF NFkB block: inhibitors of cystic fibrosis induced NF-kB; KKLEB NF-kB-GFP reporter, PAF-induced, GFP fluorescence overnight; inhibition, % at 5 µM; actives 0.86% (n = 360,000); AID 588850;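 active = at least 50% inhibition at 5 µM, scaled per plate between neutral and stimulator controls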;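 note: PAF is a Pseudomonas aeruginosa culture filtrate used as stimulus; plate controls were PAF-stimulated DMSO wells for no effect and unstimulated DMSO wells for full effect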
Peg3 prom inh-1: reduces Peg3 promoter-driven luciferase expression in HeLa. HeLa PEG-Prom luciferase reporter, luminescence, overnight. inhibition, % at 20 µM. AID 588405. actives 1.7% (n = 360,000);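 active = inhibition of at least 50% at 20 µM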
TWEAK Fn14 block: TWEAK-Fn14 signaling inhibition; TWEAK-stimulated Fn14 reporter cells, luciferase luminescence, 8 h; inhibition, % at 10 µM; actives 2% (n = 360,000); AID 1159606; in the data active = inhibition above about 50%
HIF-2a block: HIF-2a inhibition. 786-0 RCC cells HIF-2a reporter, luciferase luminescence, overnight. inhibition, % at 18.8 µM. actives 0.72% (n = 360,000). AID 624352;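 active = inhibition of the luminescence signal of 40% or more relative to plate controls, in a single-dose primary screen at 18.75 µM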
KKLEB tox: counter-screen for CF NF-kB inhibitors: cytotoxicity; KKLEB CF airway cells viability, ATPlite luminescence, overnight; stronger effect = lower value; cells stimulated with P. aeruginosa culture filtrate; activity change (cytotoxicity), % at 5 µM; actives 0.36% (n = 360,000);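 active = corrected activity change at or below -50% at 5 µM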
Peg3 prom inh-2: confirmation of Peg3 promoter inhibitors | actives 84% (n = 1,300) | shares compounds with Peg3 prom inh-1 | HeLa PEG-Prom luciferase reporter, luminescence, overnight | inhibition, % at 20 µM;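 active = at 20 µM dose, 40% or more inhibition averaged across four replicates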
CF NFkB conf: confirmation of cystic fibrosis induced NF-kB inhibitors; KKLEB CF airway cells, PAF-induced NF-kB-GFP fluorescence, overnight; shares compounds with CF NFkB block; inhibition, % at 5 µM; actives 64% (n = 1,300); in the data active = inhibition above about 40%;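 note: stimulus PAF is a Pseudomonas aeruginosa filtrate and not platelet activating factor; plate controls were DMSO wells with stimulus for no effect and unstimulated DMSO wells for full effect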
* = called active by the depositor; . = no result given. A selection: hits, their analogues and other compounds. The true share with any hit is near 4%.

SMILES | TROY signal inh | CF NFkB block | Peg3 prom inh-1 | TWEAK Fn14 block | HIF-2a block | KKLEB tox | Peg3 prom inh-2 | others
NC(=O)c1nsc(C(=O)N(c2ccccc2F)C(C(=O)NCc2ccc(F)cc2)c2ccc(O)cc2)c1N (centres undefined) | 16 | 94* | 58* | 36 | 19 | -34 | 60* | CF NFkB conf=108*
COc1ccccc1N(C)S(=O)(=O)c1ccc(C)c(C(=O)NCc2ccccn2)c1 | 7 | 10 | 18 | -11 | -5 | -4 | .
CC(=O)c1ccc(-c2cnc3c(NC=O)cc(-c4ccccc4Oc4ccccc4)cn23)cc1 | 14 | 58* | 55* | 59* | 24 | -27 | 63* | CF NFkB conf=45*
COc1ccccc1N(CC(O)CN1CCOCC1)S(=O)(=O)c1ccccc1 (centres undefined) | -5 | 5 | 11 | 30 | 10 | 9 | .
CN(C)CCNC(=O)/C(=C/c1ccc(-c2ccc(Cl)cc2)o1)NC(=O)c1ccccc1 | -14 | 30 | 100* | -23 | 8 | -18 | 97*
Cc1sc(NC(=O)c2ccco2)c(C(c2ccncc2)N2CCOCC2)c1C (centres undefined) | 0 | 2 | 7 | -22 | 15 | -5 | .
COc1ccc(C[C@H]2CN3C(=NC[C@@H]3Cc3ccc(O)cc3)N2C[C@H](C)NC(=O)c2ccc(C)c(Br)c2)cc1 | 4 | 8 | 101* | -54 | -20 | -16 | 97*
Cc1ccc2nsnc2c1NC(=O)CCl | 5 | -12 | 5 | 17 | 7 | 3 | .
N=c1n(CC(=O)c2ccc([N+](=O)[O-])cc2)c2ccccc2n1Cc1ccccc1 | -5 | 3 | 66* | 2 | 12 | -31 | 42*
CC(=O)OC1C2CCC1C([N+]1(C)CCCCC1)CC2 (centres undefined) | 8 | 4 | 2 | 10 | 16 | -6 | .
COc1ccc(-c2c(C)[nH]n3c(=O)c(Cc4ccccc4)c(C)nc23)cc1OC | 5 | -14 | 24 | 2 | 33 | -1 | .
Cc1ccc2sc(NC(=O)CSc3nc(C)cc(C)c3C#N)nc2c1 | -10 | -10 | -275 | 1 | -211 | -23 | .
COc1ccccc1CN(C)C(=O)c1cc(-c2cc(OC)c(OC)c(OC)c2)nc2ccccc12 | -7 | 74* | 53* | 27 | -2 | -32 | 56* | CF NFkB conf=10
Cc1cc(C)n(S(=O)(=O)c2ccc(Cl)cc2)n1 | 0 | -9 | 8 | 7 | 26 | 16 | .
Cc1ccc(N2CC(C(=O)Nc3nccs3)CC2=O)cc1Cl (centres undefined) | 4 | 45 | 90* | 20 | -65 | -32 | 94*
CCCC/C=C1\CCc2c([nH]c3ccccc23)C1=O | -56 | -37 | -179 | -41 | -240 | -9 | .
O=C(Nc1ccccc1)c1nc[nH]c1C(=O)NCCCCNC(=O)c1[nH]cnc1C(=O)Nc1ccccc1 | -3 | 54* | 60* | 35 | 4 | -13 | 56* | CF NFkB conf=59*
COc1cccc(CNc2nc3cc(-c4ccc(C(=O)N5CCN(C)CC5)cc4)sc3c(=O)n2C)c1 | 21 | -35 | 34 | 5 | 18 | -7 | .
CCOC(=O)c1ccc(NC(=O)NC2=NCCS2)cc1 | -56 | 14 | -316 | 2 | -190 | -9 | .
Cc1ccc(Oc2ccc(NC(=O)C3=CC=CN4CCS(=O)(=O)N=C34)cc2)cc1 | -3 | -3 | -20 | -8 | -39 | -2 | .
CC1=NOC(=O)/C1=C\c1ccc(-c2ccc(Cl)c(C(=O)O)c2)o1 | 20 | -19 | 0 | -18 | 16 | 13 | .
CCOC(=O)[C@@H]1[C@H]2COc3ccc(Br)cc3[C@H]2N2C(=O)N(c3ccc(C)cc3)C(=O)[C@]12C | -12 | 51* | 13 | -19 | 17 | -11 | . | CF NFkB conf=42*
CC(C)N1C/C(=C/c2cccnc2)C(=O)/C(=C/c2cccnc2)C1 | -9 | -49 | 26 | -11 | 23 | 13 | .
O=C(CSc1nnc(-c2ccc(O)cc2)o1)NNC(=O)c1ccncc1 | -2 | -4 | 3 | 9 | 13 | 2 | .
O=C1c2ccccc2C(=O)C12OC2c1ccc(Cl)cc1Cl (centres undefined) | 21 | 96* | 99* | 72* | -14 | -68* | 51*
SMILES | TROY signal inh | CF NFkB block | Peg3 prom inh-1 | TWEAK Fn14 block | HIF-2a block | KKLEB tox | Peg3 prom inh-2 | others
CN(C)S(=O)(=O)c1cccc(NC(=O)CSc2nc3c(cc2C#N)C(=O)CC(C)(C)C3)c1 | 39 | 58* | 60* | 37 | -12 | -20 | 60* | CF NFkB conf=35
C=CCn1c(SCC(=O)N(C)C)nc2sc3c(c2c1=O)CCC3 | 2 | -6 | 19 | -12 | 7 | -11 | .
COc1cccc(OC)c1C(=O)Nc1cc(C)nn1-c1nc2ccccc2[nH]1 | 30 | 78* | 54* | 38 | -34 | -17 | 71* | CF NFkB conf=53*
COc1ccc(Nc2nccc(-c3cccc(N)c3)n2)cc1 | 28 | 71* | 73* | 76* | -195 | 20 | -117 | CF NFkB conf=94*
O=C(COC(=O)c1n[nH]c(=O)c2ccccc12)Nc1ccccc1F | 1 | 4 | 8 | -9 | 13 | -2 | .
CC1CCCCN1C(=O)c1cccc(NC2=C(Cl)C(=O)N(Cc3ccccc3)C2=O)c1 (centres undefined) | 27 | 57* | 52* | 19 | 18 | -44 | 54* | CF NFkB conf=-104
COc1cc(NC(=O)Nc2nc(C(N)CCc3ccccc3)cs2)cc(OC)c1OC (centres undefined) | 39 | -22 | 74* | 39 | -22 | 6 | 83*
FC(F)Sc1ccc(NC(=S)NC(c2ccccc2)c2ccccc2)cc1 | 52* | 51* | 53* | 54* | -11 | -45 | 95* | CF NFkB conf=57*
COc1ccc(C2=NOC(C)(c3nnc(-c4ccncc4)o3)C2)cc1 (centres undefined) | 0 | -16 | -9 | -3 | 3 | 3 | .
Cc1ccc(C(NC(=O)NCCCN2CCOCC2)=C(Cl)Cl)cc1F | -12 | 0 | 20 | 29 | 19 | 2 | .
COc1ccc(-c2cc(C(F)F)n3ncc(C(=O)n4ccnc4C)c3n2)cc1 | -3 | 74* | 55* | 23 | 31 | -32 | 95*
COc1cccc(N2CCN(CC(=O)Nc3ccccc3C(=O)NCc3ccccc3)CC2)c1 | 29 | -6 | 57* | 18 | 25 | -12 | 51*
COc1ccc2sc3cccc(NCCN(C)C)c3c(=O)c2c1 | -44 | -13 | 97* | -32 | -100 | -27 | 66*
